Measured potencies and affinities stand elsewhere. Activity calls are given as the source filed them. The rule behind the calls is not given here.
Assay: mammalian cell viability reduction – secondary assay, cytotoxicity control for West Nile virus antiviral project, dose response (AID 1650)

| Structure (SMILES) | outcome |
| --- | --- |
| CCN(CC)CCOC(=O)c1ccc(NC(=O)CCCN2C(=O)S/C(=C/c3ccc(OC)cc3)C2=S)cc1 | inactive |
| CSc1cccc(NC(=S)N(CCCN2CCCC2)Cc2cccn2Cc2ccc(Cl)cc2)c1 | inactive |
| Cc1ccc2cc(C#N)c(N3CCCN(C(=S)NCCCN(C)C)CC3)nc2c1 | inactive |
| Cc1ccccc1C(=O)c1cccn1CC(=O)NCCN1CCN(c2cccc(C)c2C)CC1 | inactive |
| Cc1cccc2cc(CN(CCCN(C)C)C(=S)NCCc3ccccc3)c(=O)[nH]c12 | inactive |
| CCN(CC)CCNc1ncnc2c1sc1nc(N3CCCC3)c3c(c12)CC(C)(C)OC3 | inactive |
| CN1CCN(C(=O)CCN2C(=O)/C(=C/c3cccc(Br)c3)SC2=S)CC1 | inactive |
| O=C(CCCN1C(=O)/C(=C\c2ccccc2)SC1=S)Nc1ccc(O)cc1 | inactive |
| CCCN1CCN(CCCNC(=O)c2ccc3nc(N4CCC(C)CC4)sc3c2)CC1 | inactive |
| O=C(CCC1CCCC1)N=C1SC2CS(=O)(=O)CC2N1Cc1ccccc1 (stereo unspecified) | inactive |
| CCCCCn1c(N2CCC(Cc3ccccc3)CC2)nc2c1c(=O)[nH]c(=O)n2C | inactive |
| OC(COc1ccc(CNCCc2ccc(C(F)(F)F)cc2)cc1)CN1CCCCC1 (stereo unspecified) | inactive |
| CC(C)c1ccc(-c2cc(C(=O)NN3CCN(C)CC3)c3ccccc3n2)cc1 | inactive |
| CN1CCN(c2nc(Nc3cccc(C(F)(F)F)c3)nc(N3CCOCC3)n2)CC1 | inactive |
| O=C(/C=C/c1cccnc1)c1ccc(O)cc1 | inactive |
| CCN1CCN(CCCNC(=O)c2cc3c(s2)-c2ccccc2OC3)CC1 | inactive |
